hERG WT inh – KCNH2 (human, wildtype) channel inhibition; hit rate 0.37% among 340,000; U2OS, BacMam KCNH2, thallium flux FluxOr; active compounds read low; AID 720551; activity change, % at 1.84 µM;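 active = maximum activity change below -70%; inconclusive = maximum activity change between -70% and -50%; inactive = maximum activity change above -50%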; also: % is scaled to controls: 0 for no effect and ±100 for the full control effect
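U2OS cells were transduced with wild-type KCNH2 virus (2.03 x 10^8 / mL) for 4 h at room temperature, then cultured overnight at 37 C. Thallium flux was read with FluxOr dye. Rate constants were normalized to DMSO controls.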
VDR inhibitor – inhibitors of human vitamin D receptor | P11473 | VDR-SRC2-3 peptide fluorescence polarization, 2 h | Potency, µM, inactives show max response, negative = inhibition, usual class: inhibitors | hit rate 0.93% among 400,000; also: potency is read from the fitted curve at half-maximal effect; % is scaled to controls: 0 for no effect and ±100 for the full control effect
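Compounds are added to VDR with labelled SRC2-3 coactivator peptide and held 2 h at room temperature. Inhibition of the VDR–peptide interaction is then read as a change in fluorescence polarization.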
KCNH2 3.1 block – inhibitors of human KCNH2 3.1 potassium channel isoform; hit rate 0.95% among 340,000; U2OS KCNH2 3.1, thallium flux FluxOr; active compounds read low; activity change, % (tested at about 1.8 µM);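 active = maximum activity change below -70%; inconclusive = maximum activity change from -70% to -50%; inactive = maximum activity change above -50%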;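 also: thallium influx rate constant from kinetic fluorescence after stimulation buffer; % is scaled to controls: 0 for no effect and ±100 for the full control effect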
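Channel expression came from 3.1 mutant virus (1.77 x 10^8 /mL) applied to suspended U2OS cells for 4 h. Flux was tracked with FluxOr dye plus Red40 quencher, and kinetic rate constants normalized to controls.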
CBFb-RUNX1 inh – CBF-beta/RUNX1 interaction disruption | Potency, µM (highest dose often 59.8 µM), inactives show top-dose activity, negative = inhibition, actives largely listed as inhibitors | 230,000 tested, under 10 active | AID 1477 | Q01196+Q13951 | AlphaScreen CBFb-His/RUNX1-biotin binding, biochemical; also: % of control where 0% means no effect
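AlphaScreen proximity signal reports loss of binding between His-tagged CBF-beta and biotin-labelled RUNX1, each at 30 nM. Proteins are pre-associated for 20 minutes, compounds added for 15 minutes, then beads for 90 minutes, all at ambient temperature.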
MBNL1 CUG block – blocks human MBNL1 binding to CUG repeat RNA; Q9NR56; TR-FRET MBNL1-His/biotin-(CUG)12 binding, 665/545 ratio; Potency, µM (titrated, usually from 57.5 µM), without a hit: at the top dose activity change, negative = inhibition, usual class: inhibitors; hit rate 0.036% among 280,000; AID 2675; active = well fitted inhibition curve with a large enough effect in the signal ratio, with a control signal flat, not every such curve was filed as active; inconclusive = small, poorly fitted or top-dose-only effect, or effect the other way, or a change in a side signal; inactive = no such curve, though single readings can be large or run the other way; the % refers to the signal ratio; also: potency is read from the fitted curve at half-maximal effect; % is scaled to controls: 0 for no effect and ±100 for the full control effect
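Compound titration spanned 92 nM–58 uM against the MBNL1-His/biotin-(CUG)12 complex. After 60 min at room temperature with 5 nM streptavidin-XL665 and 0.055 ng/ul terbium anti-His, ratiometric 665/545 nm emission (Ex 340 nm) normalized to controls.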
PLK1 PBD block – blocks phosphopeptide binding to human PLK1 polo-box domain | P53350 | Potency, µM, for inactives: max response, negative = inhibition, actives largely listed as inhibitors | hit rate 2.8% among 360,000 | Plk1 PBD binding of FITC phosphopeptide, fluorescence polarization; also: potency is read from the fitted curve at half-maximal effect; series mostly up to about 57 µM; % is scaled to controls: 0 for no effect and ±100 for the full control effect; nearly all actives have a fitted effect of over 65% in size
TbPYK inh – Trypanosoma brucei pyruvate kinase inhibition, cherry-pick confirmation; Potency, µM (series often up to 76.9 µM), inactives show at the highest dose activity change, negative = inhibition, hits mostly inhibitors; shares compounds with PLK1 PBD block; recombinant TbPYK, Kinase-Glo ATP luminescence; hit rate 67% among 890; also: potency is read from the fitted curve at half-maximal effect; % is scaled to controls: 0 for no effect and ±100 for the full control effect; nearly all actives have a fitted effect of over 70% in size
TbPYK ADP-Glo – TbPYK inhibition, orthogonal confirmation. shares compounds with PLK1 PBD block. recombinant TbPYK, ADP-Glo luminescence, 60 min. Potency, µM (doses to about 76.9 µM), for the others: at the top dose activity change, negative = inhibition, hits mostly inhibitors. hit rate 62% among 890. AID 720584; also: potency is read from the fitted curve at half-maximal effect; % is scaled to controls: 0 for no effect and ±100 for the full control effect; nearly all actives have a fitted effect of over 75% in size
* = called active by the depositor; ? = inconclusive; / = no result given; [ ] = remark or other dose. This is a sample that favours compounds with a hit; in the whole collection about 3.8% have one here. Unless noted, calls follow the shape of the dose curve; as a rule, active = well fitted curve in the direction sought with a large enough effect; inconclusive = small, poorly fitted or top-dose-only effect, or another doubt; inactive = no such curve, though single readings can be large; an effect the other way counts as inactive or inconclusive.

SMILES	hERG WT inh	VDR inhibitor	KCNH2 3.1 block	CBFb-RUNX1 inh	MBNL1 CUG block	PLK1 PBD block	TbPYK inh	TbPYK ADP-Glo
CS(=O)(=O)c1ccc(-c2nc(-c3ccc(F)cc3)c(-c3ccncc3)[nH]2)cc1	/	-9.9%	/	3.2%	/	/	/	/
C[C@@H]1CCCCO[C@H](CN(C)C(=O)Nc2cccc3ccccc23)[C@@H](C)CN([C@H](C)CO)C(=O)c2cc(N(C)C)ccc2O1	-5.2	/	-14.4	/	/	0.5%	3.55µM*	7.08µM*
COc1cccc(C2CC(=O)N3CN(c4cccc(Cl)c4C)CSC3=C2C#N)c1OC (stereo unspecified)	4.1	22.4µM*	6.9	-7.5%	-4.8%	26.7µM*	17.8µM*	6.31µM*
Cc1ccc(OCC(=O)Nc2ccc3nc(SCC(=O)N4CCCC4)sc3c2)cc1C	/	20.9%	/	/	/	/	/	/
Nc1c(C(=O)N2CCOCC2)sc2nc(N3CCOCC3)c3c(c12)CCCC3	-0.9	70.8µM*	8.1	10.0%	/	26.7µM*	7.94µM*	14.1µM*
O=c1cc(C(F)(F)F)[nH]c(=S)n1-c1ccccc1	-10.6	-28.1%	-19.5	/	2.0%	?	14.1µM*	11.2µM*
CCN(Cc1ccccc1)Cc1ccc(OCc2ccccc2)c(OC)c1	-43.8	-23.1%	13.9	/	2.4%	-20.3%	/	/
Nc1c(C(=O)Nc2ccc(Cl)cc2)sc2nc(N3CCOCC3)c3c(c12)CCCC3	-6.4	11.8%	-10.4	/	6.6%	?	?	?
COc1ccc(NC(=O)Cn2cc(C(=O)c3ccc(C)c(C)c3)c(=O)c3cc(OC)ccc32)cc1	/	-7.6%	/	/	/	/	/	/
O=C1CCCC(=O)N1c1ccc(O)cc1	7.3	-7.1%	1.2	-3.0%	0.1%	?	/	/
O=C(O)c1ccc2nc(-c3ccco3)c(-c3ccco3)nc2c1	-3.3	?	-1.5	?	?	11.9µM*	14.1µM*	15.8µM*
COc1ccccc1CNC(=O)CCCCn1c(=O)c2ccccc2n(CC(=O)Nc2c(C)cc(C)cc2C)c1=O	/	-3.0%	/	/	/	/	/	/
C=CCOc1ccc2c(=O)n(C)c3ccccc3c2c1	/	-19.8%	/	9.6%	/	/	/	/
O=C(Cc1ccccc1)Nc1cccc(N2C(=O)C=CC2=O)c1	-2.2	?	-13.5	-6.8%	-11.7%	5.32µM*	5.62µM*	8.91µM*
O=S(=O)(Nc1ccc(-c2ccc(N3CCCC3)nn2)cc1)c1ccc(Br)cc1	/	16.6%	/	/	/	/	/	/
Oc1ccc(C2C[C@H]3CC[C@@H]2C3)cc1O (stereo partly specified)	-4.0	-13.5%	-33.3	/	-1.8%	?	10µM*	14.1µM*
N/C(Cc1ccc([N+](=O)[O-])cc1)=N\OC(=O)c1ccccc1Br	11.5	-13.6%	7.4	-1.3%	?	-0.8%	/	/
COc1ccc(OC)c(C2CC(=O)N3CN(c4ccccc4F)CSC3=C2C#N)c1 (stereo unspecified)	0.6	35.5µM*	0.3	?	19.6%	?	5.01µM*	10µM*
COc1cccc(CNC(=O)c2cc(C)nc3c2c(C)nn3-c2cccc(F)c2)c1	/	5.7%	/	/	/	/	/	/
CC(C)C(=O)NC(=S)Nc1ccc(S(=O)(=O)N2CCCC2)cc1	-4.0	-5.6%	-12.0	0.3%	-1.6%	-12.1%	/	/
C=CCN1C(=O)/C(=c2\sc3nc(=O)c(Cc4ccc(OC)c(OC)c4)nn3c2=O)c2ccccc21	1.8	39.8µM*	1.3	-19.4%	/	10.6µM*	?	35.5µM*
COc1ccccc1NC(=O)CC1SC(=N)N(c2ccccc2)C1=O (stereo unspecified)	2.7	-0.6%	-4.0	1.0%	-0.5%	-13.4%	/	/
CSc1ncc(Cl)c(C(=O)Nc2c(C(=O)c3ccc(C)cc3)oc3ccccc23)n1	/	-3.4%	/	/	/	/	/	/
CCOC(=O)c1cc(-c2ccc(OC)cc2)n(CCC(=O)NC2CCCCC2)c1C	/	2.8%	/	/	/	/	/	/
C[C@@H]1CCCCO[C@H](CN(C)Cc2ccc(Cl)c(Cl)c2)[C@@H](C)CN([C@H](C)CO)C(=O)c2cc(N(C)C)ccc2O1	12.6	/	20.4	/	/	-2.2%	6.31µM*	6.31µM*
SMILES	hERG WT inh	VDR inhibitor	KCNH2 3.1 block	CBFb-RUNX1 inh	MBNL1 CUG block	PLK1 PBD block	TbPYK inh	TbPYK ADP-Glo
O=C(N/N=C/c1ccccc1)c1[nH]ncc1Br	2.8	8.0%	13.5	-5.5%	6.6%	-7.7%	-27.4%	0.7%
O=C1C=C(NCCc2cc(Br)c(O)c(Br)c2)C(=O)c2ncccc21	-32.9	31.6µM*	10.2	/	/	2.67µM*	11.2µM*	15.8µM*
CC1(C)Cc2c(c(N3CCOCC3)nc3sc(C(=O)N4CCCCC4)c(N)c23)CO1	1.1	?	0.2	6.8%	-11.5%	?	0.398µM*	2.51µM*
COc1ccccc1N1CSC2=C(C#N)C(c3ccc(SC)cc3)CC(=O)N2C1 (stereo unspecified)	7.5	22.4µM*	-0.5	-19.0%	21.3%	18.9µM*	2.51µM*	2.24µM*
Cc1ccc(Cl)cc1N1CCN(C(=O)CCS(=O)(=O)c2ccc3c(c2)oc(=O)n3C)CC1	/	9.4%	/	/	/	/	/	/
CCn1cc(/C=C/C(=O)Nc2ccn(Cc3c(F)c(F)cc(F)c3F)n2)cn1	-4.3	?	7.6	-2.1%	-2.6%[11.5 µM]	-16.6%	7.94µM*	12.6µM*
CCOC(=O)C1=C(C)c2ccccc2N(C(=O)OC)C1(C)C(=O)OCC (stereo unspecified)	0.3	?	/	-7.1%[89.1 µM]	/	?	31.6µM*	39.8µM*
CC1CCCCN1CC(=O)NC(c1ccccc1)c1ccccc1 (stereo unspecified)	27.1	-16.5%	-30.4	4.2%	0.3%	-2.4%	/	/
CN(C)C(=S)N=Nc1[nH]c2ccccc2c1O	/	-0.4%	1.8	-1.8%	?	16.8µM*	5.62µM*	6.31µM*
COc1ccccc1-c1nc2c(c(SCc3cc(C)ccc3C)n1)Cc1c(CO)cnc(C)c1O2	/	-0.2%	/	/	/	/	/	/
CCc1nn2c(=O)cc(COC(=O)c3ccc(NC(=O)c4cccs4)cc3)nc2s1	/	6.3%	/	/	/	/	/	/
O=C(CSc1nnc(-c2ccco2)n1CC1CCCO1)c1ccc(F)cc1 (stereo unspecified)	0.2	-28.7%	9.9	2.7%	6.9%	2.67µM*	?	39.8µM*
COc1ccc(-c2ccc(C(=S)N3CCN(C(C)=O)CC3)o2)cc1	9.4	79.4µM*	8.4	-3.3%	?	23.8µM*	22.4µM*	31.6µM*
